From PubChem BioAssay AID1159580 (chemical genetic matrix, 2015)
The whole screen tested about 5,500 compounds, of which about 2,000 (36%) were called active. Roughly 18% stayed inconclusive and do not appear here. Cut-off read from the data, not from the text of the source: active = normalized growth mostly below about 0.91 (no sharp cut-off); inconclusive = no clear call, values can overlap the other calls; inactive = mostly above about 0.92. The list shows a part of the results.

Assay: chemical genetic growth profiling, strain panel (AID 1159580);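 note: tested at 20 µM; growth read once vehicle control cultures reached saturation at 30 °C; 1 = growth at the plate median or of vehicle wells; lower values mean less growth of the strain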
Details: growth OD

Measured: normalized growth

C[C@@H]1CC[C@@]2(OC1)O[C@H]1CC3C4CC[C@H]5C[C@@H](O)CC[C@]5(C)C4CC[C@]3(C)[C@H]1[C@@H]2C (stereo not given in full)
inactive: S. cerevisiae deletion strains, locus YJR066W, strain TOR1, active compounds read low 0.945 | S. cerevisiae deletion strains, locus YJR075W, strain HOC1, active compounds read low 0.981 | S. cerevisiae deletion strains, locus YKL009W, strain mrt4, active compounds read low 0.991 | S. cerevisiae deletion strains, locus YKL068W, active compounds read low 0.981 | S. cerevisiae deletion strains, locus YKL085W, strain MDH1 (second series), active compounds read low 0.977 | S. cerevisiae deletion strains, locus YKL085W, strain MDH1, active compounds read low 0.977 | S. cerevisiae deletion strains, locus YKL160W, strain elf1, active compounds read low 0.996 | S. cerevisiae deletion strains, locus YKR001C, strain vps1, active compounds read low 0.987 | S. cerevisiae deletion strains, locus YKR026C, strain gcn3, active compounds read low 0.984 | S. cerevisiae deletion strains, locus YKR091W, strain srl3, active compounds read low 0.986 | S. cerevisiae deletion strains, locus YLL001W, strain dnm1, active compounds read low 1 | S. cerevisiae deletion strains, locus YLL026W, active compounds read low 0.988 | S. cerevisiae deletion strains, locus YLL041C, strain sdh2, active compounds read low 1 | S. cerevisiae deletion strains, locus YLR027C, strain aat2, active compounds read low 0.988 | S. cerevisiae deletion strains, locus YLR039C, strain RIC1, active compounds read low 1.01 | S. cerevisiae deletion strains, locus YLR058C, strain SHM2, active compounds read low 0.991 | S. cerevisiae deletion strains, locus YLR102C, strain apc9, active compounds read low 0.977 | S. cerevisiae deletion strains, locus YLR113W, strain HOG1, active compounds read low 0.999 | S. cerevisiae deletion strains, locus YLR221C, strain rsa3, active compounds read low 1.02 | S. cerevisiae deletion strains, locus YLR258W, strain gsy2, active compounds read low 1 | S. cerevisiae deletion strains, locus YLR262C, strain YPT6 (second series), active compounds read low 1.02 | S. cerevisiae deletion strains, locus YLR268W, strain sec22, active compounds read low 1 | S. cerevisiae deletion strains, locus YLR320W, strain mms22, active compounds read low 0.99 | S. cerevisiae deletion strains, locus YLR342W, strain FKS1, active compounds read low 0.976 | S. cerevisiae deletion strains, locus YLR357W, strain rsc2, active compounds read low 0.973 | S. cerevisiae deletion strains, locus YLR370C, strain arc18, active compounds read low 0.997 | S. cerevisiae deletion strains, locus YLR371W, strain rom2, active compounds read low 0.979 | S. cerevisiae deletion strains, locus YLR384C, strain iki3, active compounds read low 0.993 | S. cerevisiae deletion strains, locus YLR418C, strain cdc73, active compounds read low 0.973 | S. cerevisiae deletion strains, locus YML016C, strain PPZ1, active compounds read low 1 | S. cerevisiae deletion strains, locus YML032C, strain rad52, active compounds read low 0.997 | S. cerevisiae deletion strains, locus YML120C, strain ndi1, active compounds read low 1.01 | S. cerevisiae deletion strains, locus YML124C, strain tub3, active compounds read low 0.983 | S. cerevisiae deletion strains, locus YMR058W, strain fet3, active compounds read low 0.996 | S. cerevisiae deletion strains, locus YMR078C, strain ctf18, active compounds read low 0.969 | S. cerevisiae deletion strains, locus YMR125W, strain sto1, active compounds read low 0.984 | S. cerevisiae deletion strains, locus YMR129W, active compounds read low 0.987 | S. cerevisiae deletion strains, locus YMR205C, strain PFK2, active compounds read low 1 | S. cerevisiae deletion strains, locus YMR223W, strain ubp8, active compounds read low 0.979 | S. cerevisiae deletion strains, locus YMR231W, strain pep5, active compounds read low 0.998 | S. cerevisiae deletion strains, locus YMR263W, strain SAP30, active compounds read low 0.976 | S. cerevisiae deletion strains, locus YMR307W, strain GAS1, active compounds read low 1.23 | S. cerevisiae deletion strains, locus YNL067W, strain RPL9B, active compounds read low 0.974 | S. cerevisiae deletion strains, locus YNL071W, strain lat1, active compounds read low 0.996 | S. cerevisiae deletion strains, locus YNL183C, strain NPR1, active compounds read low 0.975 | S. cerevisiae deletion strains, locus YNL209W, strain ssb2, active compounds read low 0.983 | S. cerevisiae deletion strains, locus YNL233W, strain BNI4, active compounds read low 0.99 | S. cerevisiae deletion strains, locus YNL248C, strain rpa49, active compounds read low 1 | S. cerevisiae deletion strains, locus YNL250W, strain rad50, active compounds read low 0.955 | S. cerevisiae deletion strains, locus YNL271C, strain bni1, active compounds read low 0.983 | S. cerevisiae deletion strains, locus YNL298W, strain CLA4, active compounds read low 0.972 | S. cerevisiae deletion strains, locus YNL307C, strain MCK1, active compounds read low 0.989 | S. cerevisiae deletion strains, locus YNL322C, strain KRE1 (second series), active compounds read low 0.987 | S. cerevisiae deletion strains, locus YNL322C, strain KRE1, active compounds read low 0.987 | S. cerevisiae deletion strains, locus YNR049C, strain mso1, active compounds read low 0.983 | S. cerevisiae deletion strains, locus YNR052C, strain pop2, active compounds read low 0.962 | S. cerevisiae deletion strains, locus YOL006C, strain TOP1, active compounds read low 1.14 | S. cerevisiae deletion strains, locus YOL012C, strain htz1 0.991 | S. cerevisiae deletion strains, locus YOL147C, strain pex11, active compounds read low 0.978 | S. cerevisiae deletion strains, locus YOR001W, strain rrp6, active compounds read low 0.999 | S. cerevisiae deletion strains, locus YOR061W, strain CKA2, active compounds read low 0.996 | S. cerevisiae deletion strains, locus YOR069W, strain VPS5, active compounds read low 0.983 | S. cerevisiae deletion strains, locus YOR070C, strain gyp1, active compounds read low 0.965 | S. cerevisiae deletion strains, locus YOR080W, strain dia2, active compounds read low 0.996 | S. cerevisiae deletion strains, locus YOR083W, strain WHI5, active compounds read low 0.992 | S. cerevisiae deletion strains, locus YOR106W, strain vam3, active compounds read low 0.983 | S. cerevisiae deletion strains, locus YOR136W, strain idh2, active compounds read low 0.992 | S. cerevisiae deletion strains, locus YOR144C, strain elg1, active compounds read low 0.988 | S. cerevisiae deletion strains, locus YOR184W, strain ser1, active compounds read low 1.03 | S. cerevisiae deletion strains, locus YOR231W, strain MKK1, active compounds read low 0.998 | S. cerevisiae deletion strains, locus YOR265W, strain rbl2, active compounds read low 0.995 | S. cerevisiae deletion strains, locus YOR270C, strain vph1, active compounds read low 1.03 | S. cerevisiae deletion strains, locus YOR290C, strain snf2, active compounds read low 1.01 | S. cerevisiae deletion strains, locus YOR316C, strain cot1, active compounds read low 0.962 | S. cerevisiae deletion strains, locus YPL051W, strain arl3, active compounds read low 0.997 | S. cerevisiae deletion strains, locus YPL078C, strain atp4, active compounds read low 1 | S. cerevisiae deletion strains, locus YPL106C, strain sse1, active compounds read low 0.972 | S. cerevisiae deletion strains, locus YPL240C, strain hsp82, active compounds read low 0.977 | S. cerevisiae deletion strains, locus YPL256C, strain CLN2, active compounds read low 0.999 | S. cerevisiae deletion strains, locus YPR119W, strain clb2, active compounds read low 0.979 | S. cerevisiae deletion strains, locus YPR141C, strain kar3, active compounds read low 0.951 | S. cerevisiae deletion strains, locus YPR163C, strain tif3, active compounds read low 0.959 | S. cerevisiae deletion strains, locus YPR167C, strain met16, active compounds read low 0.985 | S. cerevisiae deletion strains, strain wtn01, active compounds read low 1.01 | S. cerevisiae strains, strain wild type, active compounds read low 1.01
